A selection: hits, their analogues and other compounds. The true share with any hit is near 5.9%.
HSP90 refold inh – HSP90 refolding inhibition in rabbit reticulocyte lysate | luciferase refolding luminescence, 3 h | inhibition, % at 5.6 µM | 290,000 tested, 0.91% active | AID 1789;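 active = inhibition above the screen-wide mean plus 3 SD, computed separately per campaign, cut at about 16% in these data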;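 also: 0% = DMSO wells and 100% = 60 µM geldanamycin wells; inhibitors lower the luminescence because luciferase stays unfolded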
HSF-1 act – increases HSF-1 driven luciferase reporter signal | NIH3T3-HGL HSF-1 luciferase reporter, MG132, 8 h; 100% = twice DMSO control signal | activation, % at 9 µM | 300,000 tested, 1.7% active | AID 504408;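 active = mean replicate activation of at least 50% with a set share of replicates each reaching 50%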;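 also: 0% = median of the neutral control wells and 100% = twice that signal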
HSF1 inhib – HSF1 inhibition | NIH3T3-HGL HSE-luciferase, MG132-induced, luminescence 8 h; stronger effect = lower value | activity change, negative = inhibition, % at 7.5 µM (by protocol) | 300,000 tested, 0.77% active;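 active = more than half of replicate wells show activity change below -50%, luminescence cut by over half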;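 also: luciferase reports HSF-1 transcriptional activity via heat shock element; 0% = median of DMSO wells and -100% = zero luminescence signal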
AHR activator – activates the human aryl hydrocarbon receptor | P35869 | AHR-responsive luciferase reporter cells, luminescence | activation, % at 5 µM | 320,000 tested, 2.5% active | AID 2796; in the data active = activation above about 47%;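 also: 0% = vehicle wells and 100% = reference agonist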
GAA850 FXN act – activators of GAA850 frataxin (FXN) promoter | 360,000 tested, 0.56% active | activation, % at 6 µM | HEK293 lucGAA850 FXN promoter luciferase reporter, 24 h; percent of 10 µM SAHA response;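 active = activation above the average of all compounds screened plus 3 SD, cutoff fixed separately per campaign, cut at about 7.5% in these data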;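 also: 0% = DMSO wells and 100% = 10 µM SAHA wells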
NR0B1 inh – inhibits human nuclear receptor DAX1; P51843; inhibition, % at 6.75 µM; HEK293 Gal4-DAX1 luciferase reporter, luminescence; 340,000 tested, 0.99% active;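 active = inhibition above the mean over all tested compounds plus 3 SD, cut at about 4.2% in these data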;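 also: 0% = DAX1-transfected cells with DMSO and 100% = empty-vector control cells with DMSO; inhibition shows as a rise in luminescence from relieved DAX1 repression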
Target sequence (P51843 207-470 limits assumed): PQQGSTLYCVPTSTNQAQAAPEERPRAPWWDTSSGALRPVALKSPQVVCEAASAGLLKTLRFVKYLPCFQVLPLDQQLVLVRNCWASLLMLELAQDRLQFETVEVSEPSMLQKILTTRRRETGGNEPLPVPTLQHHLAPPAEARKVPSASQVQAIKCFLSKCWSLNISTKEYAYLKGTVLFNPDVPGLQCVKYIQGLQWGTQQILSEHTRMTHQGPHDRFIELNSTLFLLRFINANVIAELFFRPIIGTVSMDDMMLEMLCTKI
* = called active by the depositor; ? = inconclusive; . = no result given.

SMILES | HSP90 refold inh | HSF-1 act | HSF1 inhib | AHR activator | GAA850 FXN act | NR0B1 inh
O=C(N=C1N=C2C=CC(Br)=CN2Cc2ccccc21)c1ccc([N+](=O)[O-])cc1[N+](=O)[O-] | 3 | 41 | 23 | 94* | 3 | 1
COc1ccc(CN2CCNC(=O)C2CC(=O)NCC2CCOCC2)cc1C (stereo unspecified) | -1 | ? | 18 | . | -1 | 1
Cc1ccnc2nc(C(=O)OCCOc3ccc(F)cc3)nn12 | -9 | -3 | -2 | 0 | 0 | 1
Cc1ccc(NC(=O)OCCN2CCN(S(=O)(=O)c3ccc(C)cc3)CCC2=O)cc1 | -3 | -3 | 4 | 1 | 0 | 1
O=C(NCC1CCCO1)c1nn2c(C(F)(F)F)cc(-c3cc(Br)cs3)nc2c1Br (stereo unspecified) | 1 | 62* | 19 | 11 | 2 | 1
Cc1ccc(-c2cc(N)n(-c3ccccc3)n2)cc1 | -2 | 3 | -6 | 4 | 5 | 1
CN1CCN(c2ccncc2S(=O)(=O)N2CCCCC2)CC1 | -3 | -10 | -1 | -2 | 0 | 4.9*
Cc1ccc(CN2CCN(Cc3cc4ccccc4o3)CC2CCO)cc1 (stereo unspecified) | 3 | -82 | -75* | 1 | 1 | 1
CC1CCN(C(=O)CCn2c(=O)oc3ccc(Cl)cc32)CC1 | . | . | . | . | 2 | 0
CCCN(CC(=O)Nc1ccc(F)c(F)c1F)C(=O)c1ccc2c(=O)n3c(nc2c1)CCC3 | . | -14 | -5 | -2 | 1 | 1
C(=C\c1ccccn1)/c1ccncc1 | 2 | 13 | -5 | 1 | 2 | 3
CN(C(=O)C1CCC(=O)N(CCc2ccc(Cl)cc2)C1)C1CCOCC1 (stereo unspecified) | -1 | -9 | -3 | -1 | 1 | 0
CCOC(=O)c1c(C)c(C(=O)NCCc2ccccc2)c(C)n1C | -2 | 77* | 40 | 20 | 5 | 0
CCn1c(SCc2cccc(OC)c2)nc2ccccc2c1=O | 9 | 21 | 2 | 12 | -1 | -1
COc1ccc(-c2nn(-c3ccccc3)cc2/C=N/O)cc1OC | 6 | 9 | -5 | 38 | 1 | -1
O=C(CCc1nnc(CCCc2ccccc2)o1)NC(C1CC1)C1CC1 | 1 | 65* | 35 | 20 | 8 | 5.0*
O=C(Nc1ccc2c3c(cccc13)CC2)c1ccc(Br)o1 | -1 | 75* | 43 | 1 | 2 | 1
NNC(=O)c1nn(-c2ccc(Cl)cc2)cc1O | -4 | -72 | -70* | 8 | 0 | -1
CCOc1ccc(OCCC(=O)OCC(=O)Nc2cccc(S(=O)(=O)N3CCCCC3)c2)cc1 | . | . | . | . | 2 | 0
COc1ccc(C/C(C)=N/NC(=S)Nc2ccc(C(C)C)cc2)cc1 | -1 | -3 | 1 | 6 | 0 | 1
O=C(O)CN1C(=O)C2(OCCO2)c2cc(Br)ccc21 | . | . | . | 2 | 0 | 5.2*
C/C(=N\NC(=O)c1nn(C)cc1Cl)c1ccncc1 | 0 | 6 | 6 | 11 | 3 | 1
O=C(Nc1ccccc1)c1csc(-c2ccccc2)n1 | 13 | 14 | 20 | 68* | 3 | 0
O=[N+]([O-])c1cccnc1NCCNc1ncc(C(F)(F)F)cc1Cl | -5 | 85* | 62 | 1 | 3 | 3
Cc1ccnc(NC(=O)c2cnc(Cl)c(Cl)c2)c1 | 0 | 25 | 1 | 58* | 2 | 1
SMILES | HSP90 refold inh | HSF-1 act | HSF1 inhib | AHR activator | GAA850 FXN act | NR0B1 inh
CC=CC1OCC(CC)C(CCC)O1 (stereo unspecified) | . | . | . | . | -1 | -2
CCc1ccccc1NC(=O)c1cc([N+](=O)[O-])ccc1N1CCOCC1 | -4 | -27 | -16 | 6 | 0 | 1
c1ccc(Oc2ccc(-c3ccn[nH]3)cc2)cc1 | -2 | 42 | 19 | 6 | 4 | 4.6*
COc1c(O)ccc(/C=C(\C#N)c2nc3ccccc3[nH]2)c1[N+](=O)[O-] | 2 | 7 | 8 | 50* | 5 | 1
O=C(CN1CCN(CC(=O)c2ccccc2)CC1)c1ccccc1 | . | . | . | . | -1 | -1
O=C(COC(=O)c1ccc(N2CCCC2=O)cc1)Nc1ccccc1 | . | . | . | 1 | 2 | 1
O=C(NCCC1=CCCCC1)c1ccc([N+](=O)[O-])cc1 | 13 | 53* | 23 | 19 | 3 | 3

Assay outcomes from PubChem.
